# Laboratory results taken from PubChem BioAssay (EPA / NIEHS).
# Several values for one entry are separate records, joined by “and”; a condition that tells them apart may be missing. Equal entries are not always repeated. Results filed as inconclusive are left out. More than one record can exist for a structure, and the calls need not agree. Activity calls are given as the source filed them. The calls were made as follows: active = hit-call score of the fitted dose curve at least 0.9, where 1 is the maximum; inconclusive = response in the unintended direction; inactive = score below 0.9.
# How the values were obtained:
# [1] = biological target: human Constitutive Androstane Receptor (CAR), NR1I3 (gene 9970) (UniProt Q14994); assay: NVS_NR_hCAR_Antagonist: NovaScreen (NVS) Nuclear Receptor Binding Assay for human Constitutive Androstane Receptor Antagonism (CAR) (AID 2283344)
# Chain of human Constitutive Androstane Receptor (CAR), NR1I3 (gene 9970) (Q14994 whole entry, looked up): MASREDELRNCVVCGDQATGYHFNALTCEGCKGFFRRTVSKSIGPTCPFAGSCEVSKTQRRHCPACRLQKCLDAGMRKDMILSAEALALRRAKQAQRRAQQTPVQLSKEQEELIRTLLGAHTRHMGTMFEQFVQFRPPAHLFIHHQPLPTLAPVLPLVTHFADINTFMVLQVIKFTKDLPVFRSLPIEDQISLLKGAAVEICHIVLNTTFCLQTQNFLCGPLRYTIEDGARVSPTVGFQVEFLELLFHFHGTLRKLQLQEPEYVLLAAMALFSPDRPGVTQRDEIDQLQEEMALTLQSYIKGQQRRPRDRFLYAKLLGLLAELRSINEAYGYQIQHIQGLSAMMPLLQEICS
# In short: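 Cell-free TR-FRET binding read 1 h after dosing, antagonist mode; loss of signal versus DMSO baseline. Primary screen in duplicate at a single 25 uM; actives retested in concentration series.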
# [2] = biological target: Estrogen receptor (Homo sapiens) (UniProt P03372); assay: OT_ER_ERaERa_1440: Odyssey Thera (OT) 24-hour HEK293T Protein-Complementation Assay for Estrogen Receptor-alpha/-alpha Homodimer (AID 2283349);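 also: hits raise fluorescence above DMSO for agonists and antagonists alike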
# Chain of Estrogen receptor (Homo sapiens) (P03372 whole entry, looked up, the tested form may be a part): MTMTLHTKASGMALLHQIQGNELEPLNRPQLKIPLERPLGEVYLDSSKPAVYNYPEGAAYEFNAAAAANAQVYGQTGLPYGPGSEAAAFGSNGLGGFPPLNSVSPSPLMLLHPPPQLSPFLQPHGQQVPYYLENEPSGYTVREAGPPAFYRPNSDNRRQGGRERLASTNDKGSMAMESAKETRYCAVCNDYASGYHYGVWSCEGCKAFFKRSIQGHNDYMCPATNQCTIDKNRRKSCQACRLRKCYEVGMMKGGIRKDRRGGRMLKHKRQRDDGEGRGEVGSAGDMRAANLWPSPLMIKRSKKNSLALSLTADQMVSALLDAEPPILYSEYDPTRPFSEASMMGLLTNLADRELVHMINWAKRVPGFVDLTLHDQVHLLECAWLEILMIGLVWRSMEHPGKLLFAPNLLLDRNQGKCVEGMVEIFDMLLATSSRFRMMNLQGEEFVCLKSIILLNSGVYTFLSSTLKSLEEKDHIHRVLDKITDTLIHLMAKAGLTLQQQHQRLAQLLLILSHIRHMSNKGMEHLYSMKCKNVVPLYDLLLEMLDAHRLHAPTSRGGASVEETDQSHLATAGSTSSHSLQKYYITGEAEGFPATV
# In short: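 HEK293T cells stably expressing the human ER alpha ligand-binding domain (aa 310-547) as a homodimer PCA were dosed for 24 hours. Fluorescence intensity was read by laser scanning cytometry, and gain of signal was fitted relative to DMSO vehicle.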
# [3] = biological target: Estrogen receptor (Homo sapiens) (UniProt P03372); assay: OT_ER_ERaERa_0480: Odyssey Thera (OT) 8-hour HEK293T Protein-Complementation Assay for Estrogen Receptor-alpha/-alpha Homodimer (AID 2283351);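 also: rise in fluorescence from reassembled reporter fragments on ERα LBD homodimer in nucleus or whole cell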
# In short: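 Binding reporter in which dimerisation of ERα LBD (aa 310-547) fusions reconstitutes a fluorescent reporter in HEK293T cells. Compounds incubated 8 h; mean fluorescence intensity increase versus DMSO scored.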
# [4] = biological target: bovine Estrogen Receptor (ER), ESR1 (gene 407238) (UniProt P49884); assay: NVS_NR_bER: NovaScreen (NVS) Nuclear Receptor Binding Assay for bovine Estrogen Receptor (ER) (AID 2283345);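 also: actives lower the bound radioligand count which means they displace the ER ligand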
# Chain of bovine Estrogen Receptor (ER), ESR1 (gene 407238) (P49884 whole entry, looked up): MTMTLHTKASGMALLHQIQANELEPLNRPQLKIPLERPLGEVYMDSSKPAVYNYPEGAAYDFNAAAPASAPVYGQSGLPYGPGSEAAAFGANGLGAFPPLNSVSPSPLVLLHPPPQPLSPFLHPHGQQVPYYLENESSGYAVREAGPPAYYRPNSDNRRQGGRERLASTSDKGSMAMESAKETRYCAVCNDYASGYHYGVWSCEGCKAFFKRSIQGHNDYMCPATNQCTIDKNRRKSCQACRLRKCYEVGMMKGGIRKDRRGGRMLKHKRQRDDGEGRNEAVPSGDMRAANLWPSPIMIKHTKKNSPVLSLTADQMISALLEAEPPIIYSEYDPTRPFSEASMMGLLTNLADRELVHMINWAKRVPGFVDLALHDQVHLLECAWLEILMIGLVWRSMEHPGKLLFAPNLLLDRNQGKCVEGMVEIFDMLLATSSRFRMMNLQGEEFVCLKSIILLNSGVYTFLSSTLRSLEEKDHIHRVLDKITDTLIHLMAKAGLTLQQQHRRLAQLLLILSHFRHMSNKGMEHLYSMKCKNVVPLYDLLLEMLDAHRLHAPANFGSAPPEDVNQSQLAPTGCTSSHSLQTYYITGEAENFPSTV
# In short: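 Displacement of a radioligand from estrogen receptor in bovine uterine membrane preparations; scintillation signal taken at 18 hours, DMSO as baseline. Single-concentration duplicates (25 uM) preceded concentration-response follow-up of actives.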
# [5] = biological target: chimpanzee Androgen Receptor (AR), AR (gene 747460) (UniProt O97775); assay: NVS_NR_cAR: NovaScreen (NVS) Nuclear Receptor Binding Assay for chimpanzee Androgen Receptor (AR) (AID 2283346);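 also: radioligand displacement from AR measured by scintillation counting in a cell-free assay; a loss of bound radioligand signal versus DMSO counts as binding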
# Chain of chimpanzee Androgen Receptor (AR), AR (gene 747460) (O97775 whole entry, looked up): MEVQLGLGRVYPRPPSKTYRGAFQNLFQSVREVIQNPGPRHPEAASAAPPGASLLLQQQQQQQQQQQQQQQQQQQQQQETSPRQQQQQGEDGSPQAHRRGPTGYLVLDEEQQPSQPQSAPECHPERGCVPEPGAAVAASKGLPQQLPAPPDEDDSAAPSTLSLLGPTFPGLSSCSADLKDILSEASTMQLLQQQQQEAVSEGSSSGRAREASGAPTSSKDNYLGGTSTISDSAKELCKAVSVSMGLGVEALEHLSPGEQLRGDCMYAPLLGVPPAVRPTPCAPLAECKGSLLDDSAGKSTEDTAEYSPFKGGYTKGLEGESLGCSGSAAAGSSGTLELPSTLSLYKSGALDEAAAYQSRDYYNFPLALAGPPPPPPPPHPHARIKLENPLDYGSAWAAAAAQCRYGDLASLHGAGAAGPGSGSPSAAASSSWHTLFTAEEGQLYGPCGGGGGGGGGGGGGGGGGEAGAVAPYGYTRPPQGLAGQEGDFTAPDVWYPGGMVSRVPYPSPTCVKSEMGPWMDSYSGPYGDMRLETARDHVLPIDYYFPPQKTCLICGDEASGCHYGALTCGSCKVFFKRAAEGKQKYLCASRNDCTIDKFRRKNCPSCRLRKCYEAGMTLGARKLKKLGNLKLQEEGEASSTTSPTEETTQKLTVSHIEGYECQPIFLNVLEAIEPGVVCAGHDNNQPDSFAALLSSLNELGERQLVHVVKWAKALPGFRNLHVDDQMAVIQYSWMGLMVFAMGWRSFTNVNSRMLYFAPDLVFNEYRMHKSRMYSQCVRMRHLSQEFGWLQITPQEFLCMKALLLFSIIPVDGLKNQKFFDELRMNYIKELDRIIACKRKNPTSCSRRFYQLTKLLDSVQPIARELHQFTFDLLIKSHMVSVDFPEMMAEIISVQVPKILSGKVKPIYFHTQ
# In short: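 Radioligand binding to chimpanzee AR expressed in Sf9/Sf21 cells, cell-free, measured 72 h after dosing by lysate-based scintillation counting. Loss of signal vs DMSO; initial duplicate screen at 25 uM, actives retested in concentration series.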
# [6] = biological target: Bile acid receptor (Homo sapiens) (UniProt Q96RI1); assay: NVS_NR_hFXR_Agonist: NovaScreen (NVS) Nuclear Receptor Binding Assay for human Farnesoid X Receptor Agonism (FXR) (AID 2283347)
# Chain of Bile acid receptor (Homo sapiens) (Q96RI1 whole entry, looked up): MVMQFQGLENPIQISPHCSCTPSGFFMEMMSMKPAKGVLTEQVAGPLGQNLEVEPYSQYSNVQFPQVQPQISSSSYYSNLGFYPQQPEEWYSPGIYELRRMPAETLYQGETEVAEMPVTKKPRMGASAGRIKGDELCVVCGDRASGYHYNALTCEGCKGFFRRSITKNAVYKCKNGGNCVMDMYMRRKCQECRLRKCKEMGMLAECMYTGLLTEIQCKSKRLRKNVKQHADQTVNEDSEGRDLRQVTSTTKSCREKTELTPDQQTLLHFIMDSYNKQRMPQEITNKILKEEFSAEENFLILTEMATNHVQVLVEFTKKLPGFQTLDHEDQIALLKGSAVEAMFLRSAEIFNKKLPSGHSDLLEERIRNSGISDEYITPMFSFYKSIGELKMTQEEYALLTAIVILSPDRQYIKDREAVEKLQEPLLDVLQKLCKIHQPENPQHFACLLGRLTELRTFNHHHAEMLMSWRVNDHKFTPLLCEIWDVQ
# In short: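 Cell-free TR-FRET binding assay with extracted human FXR protein, agonist format, read 1 h after dosing. Primary screen at 25 uM single concentration in duplicate, actives retested in concentration series; gain of signal versus DMSO.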
# [7] = biological target: Estrogen receptor (Homo sapiens) (UniProt P03372); assay: NVS_NR_hER: NovaScreen (NVS) Nuclear Receptor Binding Assay for human Estrogen Receptor (ER) (AID 2283348)
# In short: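 Radioligand competitive displacement binding to estrogen receptor from MCF7 extract, cell-free; 18 h after dosing, scintillation read-out. Primary screen in duplicate at 25 uM; actives followed up in concentration series; loss of signal vs DMSO.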
# [8] = test system: guinea pig Histamine Receptor (H2), gene 100729734; assay: NVS_GPCR_gH2: NovaScreen (NVS) G Protein-Coupled Receptor Assay for guinea pig Histamine Receptor (H2) (AID 2283342)
# In short: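 Radioligand displacement on guinea pig striatal membranes, 1 h after dosing, filter-based scintillation counting; loss of signal versus DMSO. Single-point screen at 25 uM in duplicate, then concentration-response up to 50 uM.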
# NCBI gene 100848466 = assay: NVS_NR_bPR: NovaScreen (NVS) Nuclear Receptor Binding Assay for bovine Progextron Receptor (PR) (AID 2283343);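 as to AC50: actives lower bound radioligand signal below DMSO meaning displacement of the label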
# In short: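 Bovine uterine membrane preparation; radioligand displacement read by scintillation counting 18 h after dosing. Primary screen single concentration, 25 uM, in duplicate; actives followed up in concentration series. Signal loss versus DMSO baseline.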
# [9] = biological target: Bile acid receptor (Homo sapiens) (UniProt Q96RI1); assay: NVS_NR_hFXR_Antagonist: NovaScreen (NVS) Nuclear Receptor Binding Assay for human Farnesoid X Receptor Antagonism (FXR) (AID 2283350)
# In short: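 Cell-free TR-FRET ligand-binding read-out on human FXR (NR1H4) in antagonist mode, measured 1 h after dosing. Primary screen in duplicate at 25 uM, actives retested in concentration series; signal loss scored versus DMSO.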
compound,measurement,setting,value
CC1=C2C[C@H]3[C@@H](CC=C4C[C@@H](O)CC[C@@]43C)[C@@H]2CC[C@]12O[C@@H]1C[C@H](C)CN[C@H]1[C@H]2C,outcome,[1],inactive
same,outcome,[2],inactive
same,outcome,[3],inactive
CC(c1ccc(O)cc1)(c1ccc(O)cc1)c1ccc(O)cc1,AC50,[4],3.72 µM (active)
same,AC50,[5],25 µM (active)
same,outcome,[6],inactive
same,AC50,[7],1.06 µM (active)
same,AC50,[2],11.9 µM (active)
same,AC50,[3],11.9 µM (active)
Cc1cc(O)ccc1Cl,outcome,[4],inactive
same,AC50,[7],16.1 µM (active)
same,outcome,[2],inactive
same,outcome,[3],inactive
CCCCCCCCCC[N+](C)(C)CCCCCCCCCC,AC50,[8],9.87 µM (active)
same,outcome,[4],inactive
same,AC50,[5],12.3 µM (active)
same,AC50,[7],39.1 µM (active)
same,outcome,[2],inactive
same,outcome,[3],inactive
CC(C)(c1ccccc1)c1ccc(O)cc1,AC50,NCBI gene 100848466,19.2 µM (active)
same,AC50,[4],11.5 µM (active) [middle of 4 runs]
same,AC50,[5],25 µM (active)
same,AC50,[2],11.9 µM (active) and 12 µM (active) and 12.1 µM (active)
same,AC50,[3],11.9 µM (active) and 12 µM (active)
CCOC(=O)C(O)(c1ccc(Cl)cc1)c1ccc(Cl)cc1,AC50,[5],6.34 µM (active)
same,outcome,[7],inactive
same,outcome,[2],inactive
same,outcome,[3],inactive
CCNc1nc(NC(C)C)nc(SC)n1,outcome,[1],inactive
Clc1ccc(C(c2ccccc2Cl)C(Cl)(Cl)Cl)cc1 (configuration not stated),outcome,[4],inactive
same,outcome,[7],inactive
CCCCCCCCCc1ccc(O)cc1,outcome,[1],inactive
same,outcome,[4],inactive
same,outcome,[7],inactive
same,AC50,[2],54.3 µM (active) and 28.9 µM (active) and 39.6 µM (active)
same,AC50,[3],55.2 µM (active) and 30 µM (active) and 24 µM (active)
O=C(O)C(F)(F)C(F)(F)C(F)(F)C(F)(F)C(F)(F)C(F)(F)C(F)(F)C(F)(F)C(F)(F)F,outcome,[4],inactive
same,outcome,[7],inactive
same,outcome,[2],inactive
same,outcome,[3],inactive
C[C@]12CCC(=O)C=C1CC[C@@H]1[C@@H]2CC[C@@]2(C)[C@H]1CC[C@]2(C)O,outcome,[8],inactive
same,AC50,NCBI gene 100848466,0.149 µM (active)
same,outcome,[4],inactive
same,AC50,[5],2.09 nM (active) and 6.55 nM (active)
same,outcome,[6],inactive
same,AC50,[7],6.34 µM (active) and 6.28 µM (active) and 6.19 µM (active)
same,outcome,[2],inactive
same,outcome,[3],inactive
CCC(=O)O[C@H]1CC[C@H]2[C@@H]3CCC4=CC(=O)CC[C@]4(C)[C@H]3CC[C@]12C,outcome,[4],inactive
same,AC50,[5],0.801 µM (active)
same,outcome,[5],inactive
same,AC50,[7],14 µM (active)
same,outcome,[7],inactive
same,AC50,[2],11.6 µM (active)
same,outcome,[2],inactive
same,outcome,[3],inactive
NS(=O)(=O)C(F)(F)C(F)(F)C(F)(F)C(F)(F)C(F)(F)C(F)(F)C(F)(F)C(F)(F)F,outcome,[4],inactive
same,outcome,[2],inactive
same,AC50,[3],76 µM (active)
Cc1cc2c3c(c1)C(c1ccccc1)=N[C@@H](NC(=O)c1ccncc1)C(=O)N3CC2,outcome,[1],inactive
same,outcome,[2],inactive
same,outcome,[9],inactive
CCCCCCCCOC(=O)c1ccccc1C(=O)OCCCCCCCC,outcome,[4],inactive
same,outcome,[2],inactive
same,outcome,[3],inactive
O=C(O)C(F)(F)C(F)(F)C(F)(F)C(F)(F)C(F)(F)C(F)(F)C(F)(F)C(F)(F)F,outcome,NCBI gene 100848466,inactive
same,outcome,[4],inactive
same,outcome,[7],inactive
same,outcome,[2],inactive
same,outcome,[9],inactive
Oc1c(Cl)c(Cl)c(Cl)c(Cl)c1Cl,outcome,[4],inactive
same,AC50,[5],5 µM (active)
same,outcome,[2],inactive
same,outcome,[3],inactive
ClC(Cl)=C(c1ccc(Cl)cc1)c1ccc(Cl)cc1,outcome,[4],inactive
same,AC50,[5],16.8 µM (active)
same,outcome,[7],inactive
same,AC50,[2],84.3 µM (active) and 78.6 µM (active)
same,outcome,[2],inactive
same,AC50,[3],80.1 µM (active) and 56.9 µM (active) and 63.7 µM (active)
Cc1cc(-c2ccc(N)c(C)c2)ccc1N,AC50,[4],0.0481 µM (active)
same,AC50,[5],888 nM (active) and 16 µM (active)
same,AC50,[7],0.0153 µM (active)
same,outcome,[7],inactive
same,outcome,[2],inactive
same,AC50,[3],72.3 µM (active)
same,outcome,[3],inactive
O=NN(c1ccccc1)c1ccccc1,outcome,[4],inactive
same,outcome,[7],inactive
same,outcome,[2],inactive
same,outcome,[3],inactive
CCOCCOC(C)=O,outcome,[4],inactive
same,outcome,[7],inactive
same,outcome,[2],inactive
same,outcome,[3],inactive
CO/C=C(/C(=O)OC)c1ccccc1COc1cccc(C(F)(F)F)n1,outcome,[4],inactive
same,outcome,[7],inactive
same,outcome,[2],inactive
same,outcome,[3],inactive
CCCN(CCC)N=O,outcome,[1],inactive
same,outcome,[7],inactive
same,outcome,[2],inactive
same,outcome,[3],inactive
O=S(=O)(O)C(F)(F)C(F)(F)C(F)(F)C(F)(F)C(F)(F)C(F)(F)F,outcome,[1],inactive
same,outcome,[6],inactive
same,outcome,[7],inactive
same,outcome,[2],inactive
same,outcome,[3],inactive
Oc1ccc(Cl)cc1Cl,outcome,[4],inactive
same,outcome,[7],inactive
same,outcome,[2],inactive
same,outcome,[3],inactive
